Assay [1] has as its target Luciferin 4-monooxygenase (Photinus pyralis) (UniProt P08659). Nature of the assay: qHTS assay to identify small molecule inhibitors of firefly luciferase (AID 1224835). Also: nearly all actives have a fitted effect of over 25% in size. Also: potency is read from the fitted curve at half-maximal effect. The method, boiled down: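 Biochemical qHTS: compounds run as interplate titrations against purified firefly enzyme, with D-luciferin and ATP each at its KM concentration. Light output recorded by CCD imaging.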
A general note: Quantitative high-throughput screening tests each substance at several concentrations.

Assay [2] can be described thus: qHTS assay to identify small molecule agonists of the constitutive androstane receptor (CAR) signaling pathway - cell viability counter screen (AID 1224836). Also: nearly all actives have a fitted effect of over 45% in size. Also: potency is read from the fitted curve at half-maximal effect. Put shortly:
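Counter screen multiplexed with the CAR reporter readout: HepG2 cells co-transfected with hCAR and the CYP2B6-2.2kb construct receive a 15-concentration compound series and 0.75 uM PK11195 (final), then CellTiter-Fluor fluorescence is read after 23 h.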

Assay [3] is described as follows: qHTS assay to identify small molecule antagonists of the constitutive androstane receptor (CAR) signaling pathway - cell viability counter screen (AID 1224837). Also: nearly all actives have a fitted effect of over 45% in size. Also: potency is read from the fitted curve at half-maximal effect. The method, boiled down: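 To flag cytotoxic false antagonists, HepG2 hCAR/CYP2B6-2.2kb cells were treated 23 hr with 15-concentration compound series and 50 nM CITCO at 37 C/5% CO2; CellTiter-Fluor fluorescence was the measured end point.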

For assay [4], the target named is Nuclear receptor subfamily 1 group I member 3 (Homo sapiens) (UniProt Q14994). Nature of the assay: qHTS assay to identify small molecule antagonists of the constitutive androstane receptor (CAR) signaling pathway (AID 1224838).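 Also: HepG2 cells stably expressing hCAR with CYP2B6 luciferase reporter stimulated by CITCO; nearly all actives have a fitted effect of over 40% in size.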 The method, boiled down:
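Human hepatoma HepG2 cells expressing hCAR and a CYP2B6 promoter (2.2 kb) luciferase construct; compound titration (15 points) with 50 nM CITCO final, 24 h at 37 C/5% CO2; luminescence via ONE-Glo after 30 min at room temperature.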

For assay [5] the target is unchanged. In words: qHTS assay to identify small molecule agonists of the constitutive androstane receptor (CAR) signaling pathway (AID 1224839). Also: nearly all actives have a fitted effect of over 15% in size. Also: potency is read from the fitted curve at half-maximal effect. The method, boiled down: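 A 15-concentration quantitative screen uses HepG2 cells co-transfected stably with human CAR and CYP2B6-2.2kb reporter. Treatment lasts 24 h with 0.75 uM PK11195 final present; ONE-Glo luminescence is the signal.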

Assay [6] is described as follows: qHTS assay to identify small molecule antagonists of the estrogen related receptor signaling pathway with the pleiotropic PPARgamma coactivator (PGC) from Tox21 10K library - cell viability counter screen (AID 1224840; active = well fitted cell-killing curve with a large enough effect in the repeat runs, not every such curve was filed as active; also: nearly all actives have a fitted effect of over 40% in size; also: potency is read from the fitted curve at half-maximal effect). Put shortly:
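Seeded PGC/ERR cells (2,000/well, 6 h, 37 C/5% CO2) get compound by pin tool; 17.5 h incubation at 37 C; CellTiter-Fluor added, 30 min, fluorescence measured.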

The nature of assay [7]: qHTS assay to identify small molecule antagonists of the estrogen related receptor signaling pathway with the pleiotropic PPARgamma coactivator (PGC) from Tox21 10K library (AID 1224841; call rule not given here; also: actives are mostly falling curves and most rising ones were filed inactive; nearly all actives have a fitted effect of over 50% in size; also: potency is read from the fitted curve at half-maximal effect). Put shortly: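 Test chemicals dissolved in DMSO were applied to pre-incubated (6 h) PGC/ERR cells at 2,000 cells/well for an 18 h, 37 C treatment; reporter luminescence was then read using One-Glo.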

Assay [8] in a line: qHTS assay to identify small molecule agonists of the estrogen related receptor signaling pathway with the pleiotropic PPARgamma coactivator (PGC) from Tox21 10K library (AID 1224842). Also: nearly all actives have a fitted effect of over 15% in size. Also: potency is read from the fitted curve at half-maximal effect. Put shortly:
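PGC/ERR reporter cell line, 2,000 cells per well, incubated 6 h at 37 C before 23 nL compound in DMSO was added. After 18 h at 37 C, One-Glo luminescence read following 30 min at room temperature.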

Assay [9] addresses Thyrotropin receptor (Homo sapiens) (UniProt P16473). Nature of the assay: qHTS assay to identify small molecule agonists of the thyroid stimulating hormone receptor (TSHR) signaling pathway (AID 1224843; calls by dose curve; also: nearly all actives have a fitted effect of over 45% in size). The method, boiled down:
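HEK293/TSHR, 800 cells/well; cpd 30 min RT; add cAMP-d2 + anti-cAMP-cryptate, 1 h RT; fluorescence read on plate reader. 15-pt titration, n=3.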

Assay [10] in a line: qHTS assay to identify small molecule agonists of the hypoxia (HIF-1) signaling pathway - cell viability counter screen (AID 1224844; calls by dose curve; also: nearly all actives have a fitted effect of over 50% in size; also: potency is read from the fitted curve at half-maximal effect). Put shortly: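 HRE-bla ME-180; 0.5% dFBS; cpd 17 h, 37C, 5% CO2; CellTiter-Glo lum., 30 min RT, post-FRET read, same wells.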
The nature of assay [11]: qHTS assay to identify small molecule agonists of H2AX - cell viability counter screen (AID 1224847; calls by dose curve; also: nearly all actives have a fitted effect of over 30% in size; also: potency is read from the fitted curve at half-maximal effect). The method, boiled down:
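We seed wild-type CHO-K1 cells overnight, treat them for 3 hr at 37C with compounds in 15-concentration series, and quantify remaining viability by CellTiter-Glo luminescence.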

Assay [12] is described as follows: qHTS assay to identify small molecule antagonists of the estrogen related receptor (ERR) signaling pathway from Tox21 library (AID 1224848). Also: nearly all actives have a fitted effect of over 50% in size. The method, boiled down:
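Compounds dissolved in DMSO are pin-transferred onto ERR reporter cells (2,000 per well) that have settled for 6 h at 37 C. Plates then incubate 18 h at 37 C before ONE-Glo luciferase reagent and a luminescence read 30 min later.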

Assay [13] is described as follows: qHTS assay to identify small molecule agonists of the estrogen related receptor (ERR) signaling pathway from Tox21 library (AID 1224849; calls by dose curve; also: nearly all actives have a fitted effect of over 15% in size). As to conditions: ERR reporter cell line, ONE-Glo luciferase, 18 h. Put shortly: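 Tox21 compounds tested for ERR agonism in an NTP reporter cell line: 18 h treatment at 37 C, then ONE-Glo luminescence.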
Assay [14] is described as follows: qHTS RealTime-Glo MT Cell Viability Assay in HepG2 cells - 24 hour (AID 1224867). Also: nearly all actives have a fitted effect of over 50% in size. Put shortly: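 qHTS, HepG2, 600 cells/well, RealTime-Glo (NanoLuc + prosubstrate) added with cells; 5 h preincubation; DMSO compound addition; 37 C; luminescence at 0/8/16/24/32/40 h.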
Assay [15] in a line: qHTS RealTime-Glo MT Cell Viability Assay in HEK293 cells - 32 hour (AID 1224868). Also: nearly all actives have a fitted effect of over 50% in size. Also: potency is read from the fitted curve at half-maximal effect. Put shortly: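 Assay medium contained NanoLuc luciferase plus cell-permeant prosubstrate, added with HEK293 cells at 600 cells/well. After 5 h at 37 C/5% CO2 compounds were added; plates stayed at 37 C for 40 h with serial luminescence reads.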
The nature of assay [16]: A CellTox Green Cytotoxicity Assay to monitor cytotoxicity in HEK293 cells - 0 hour (AID 1224869). Also: nearly all actives have a fitted effect of over 50% in size. The method, boiled down: (§1)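 Tox21 screen in HEK293: membrane-impermeant cyanine dye fluoresces on binding dead-cell DNA; compound pinned 5 h post-seeding, plates held at 37 C, signal read repeatedly through 40 h.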
A short description of assay [17]: qHTS assay to identify small molecule agonists of the hypoxia (HIF-1) signaling pathway (AID 1224846; active = well fitted activation curve with a large enough effect in the signal ratio in the repeat runs, not every such curve was filed as active; the % refers to the signal ratio). Put shortly:
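Reporter induction in HRE-bla ME-180 cells is taken as agonism: cells sit 5 hrs after plating, receive compounds or DMSO only, incubate 17 hrs at 37C under 5% CO2, and are loaded with CCF4-AM for beta-lactamase FRET measurement.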

Assay [18] can be described thus: qHTS RealTime-Glo MT Cell Viability Assay in HepG2 cells - 40 hour (AID 1224870). Also: nearly all actives have a fitted effect of over 50% in size. Put shortly:
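HepG2 cells (600/well) mixed with RealTime-Glo MT reagent, settled 5 h at 37 C/5% CO2 before compound addition. Nonlytic NanoLuc luminescence from viable-cell prosubstrate reduction read repeatedly during 40 h treatment at 37 C.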

Assay [19] in a line: qHTS assay to identify small molecule agonists of H2AX (AID 1224845; active = well fitted activation curve with a large enough effect in the signal ratio in the repeat runs, not every such curve was filed as active; the % refers to the signal ratio). Put shortly:
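Wild-type CHO-K1 cells, plated overnight, exposed 3hr at 37C to 15 concentrations (0.76% DMSO final). Lysed, then HTRF anti-pH2AX (S139) cryptate and anti-H2AX-d2 antibodies, 24 hr room temperature; 665/620 nm emission read.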

Assay [20] can be described thus: A CellTox Green Cytotoxicity Assay to monitor cytotoxicity in HEK293 cells - 40 hour (AID 1224871). Also: nearly all actives have a fitted effect of over 45% in size. Put shortly: as §1

Where “and” joins values, the source holds several entries; their conditions need not be identical. Identical values can stand only once. Results filed as inconclusive are left out. More than one record can exist for a structure, and the calls need not agree. Calls of active or inactive are those of the source. Unless noted, calls follow the shape of the dose curve; as a rule, active = well fitted curve in the direction sought with a large enough effect in the repeat runs; inconclusive = weak or mixed curves; inactive = no such curve, though single readings can be large; an effect the other way counts as inactive or inconclusive.
% is scaled to controls: 0 for no effect and ±100 for the full control effect.

Chain of Nuclear receptor subfamily 1 group I member 3 (Homo sapiens) (Q14994 whole entry, looked up): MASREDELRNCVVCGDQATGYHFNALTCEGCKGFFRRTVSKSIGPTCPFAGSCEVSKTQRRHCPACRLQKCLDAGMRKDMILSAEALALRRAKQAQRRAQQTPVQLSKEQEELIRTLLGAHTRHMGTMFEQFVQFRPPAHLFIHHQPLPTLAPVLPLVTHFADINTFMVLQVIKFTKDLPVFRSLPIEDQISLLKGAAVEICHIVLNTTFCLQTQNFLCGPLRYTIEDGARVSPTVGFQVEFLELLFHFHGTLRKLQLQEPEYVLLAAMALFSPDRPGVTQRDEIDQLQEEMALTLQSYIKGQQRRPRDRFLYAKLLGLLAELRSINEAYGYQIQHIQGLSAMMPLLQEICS
Chain of Thyrotropin receptor (Homo sapiens) (P16473 whole entry, looked up): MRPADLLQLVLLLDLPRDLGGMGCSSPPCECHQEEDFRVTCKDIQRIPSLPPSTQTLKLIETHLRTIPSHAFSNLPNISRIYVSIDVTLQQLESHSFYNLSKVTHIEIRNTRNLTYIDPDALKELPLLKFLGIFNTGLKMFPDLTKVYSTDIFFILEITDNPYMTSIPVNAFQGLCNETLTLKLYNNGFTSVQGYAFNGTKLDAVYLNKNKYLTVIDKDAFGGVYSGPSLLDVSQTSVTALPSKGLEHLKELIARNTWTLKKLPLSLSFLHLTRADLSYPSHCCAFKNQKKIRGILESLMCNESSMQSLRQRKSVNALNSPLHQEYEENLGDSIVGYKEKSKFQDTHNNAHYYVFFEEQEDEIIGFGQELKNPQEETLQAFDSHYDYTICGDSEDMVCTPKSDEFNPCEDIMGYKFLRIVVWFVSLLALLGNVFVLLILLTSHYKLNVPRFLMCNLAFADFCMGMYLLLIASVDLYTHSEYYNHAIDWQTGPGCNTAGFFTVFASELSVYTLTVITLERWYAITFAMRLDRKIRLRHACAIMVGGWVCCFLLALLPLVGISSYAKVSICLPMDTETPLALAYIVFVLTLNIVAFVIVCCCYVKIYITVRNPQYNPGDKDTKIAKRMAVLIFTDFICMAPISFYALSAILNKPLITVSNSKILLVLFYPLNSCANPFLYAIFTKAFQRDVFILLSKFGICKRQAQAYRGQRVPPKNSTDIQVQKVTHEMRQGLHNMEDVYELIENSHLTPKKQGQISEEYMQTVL
Chain of Luciferin 4-monooxygenase (Photinus pyralis) (P08659 whole entry, looked up): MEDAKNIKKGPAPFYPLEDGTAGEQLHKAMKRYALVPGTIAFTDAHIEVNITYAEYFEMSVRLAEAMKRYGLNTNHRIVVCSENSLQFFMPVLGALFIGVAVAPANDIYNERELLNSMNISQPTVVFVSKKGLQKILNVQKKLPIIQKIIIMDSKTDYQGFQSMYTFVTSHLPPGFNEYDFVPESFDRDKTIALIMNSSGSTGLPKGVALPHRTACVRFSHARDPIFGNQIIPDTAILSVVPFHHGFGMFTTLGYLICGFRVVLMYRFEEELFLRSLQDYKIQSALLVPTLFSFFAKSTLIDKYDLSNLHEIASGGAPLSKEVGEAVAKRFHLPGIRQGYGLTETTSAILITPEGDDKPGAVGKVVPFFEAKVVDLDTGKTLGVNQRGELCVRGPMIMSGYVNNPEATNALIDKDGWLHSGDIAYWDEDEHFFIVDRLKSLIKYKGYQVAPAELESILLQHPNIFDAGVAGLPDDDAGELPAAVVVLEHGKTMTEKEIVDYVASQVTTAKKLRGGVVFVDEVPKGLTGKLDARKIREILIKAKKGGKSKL

Take `O=C(/C=C/C=C/c1ccc2c(c1)OCO2)N1CCCCC1`: the Potency is 5.04 µM (active) and 6.33 µM (active) in [1]; 1.73 µM (active) and 3.86 µM (active) in assay [5]; 17.3 µM (active) and 9.69 µM (active) in assay [8]; 55.1 µM (active) in [15]. Moreover, the Potency result in assay [2], in assay [3], in [4], in [6], in [7] and in [9] was “inactive” throughout. Also, the Potency entry in assay [10], in [11], in assay [12], in [14] and in assay [16] was “inactive” throughout. For the same compound, the activity change, positive = activation in [13] (at 92.4 µM (top of the series)) was 24.4% (active) and 12.9% (active).

For the compound `O=C1OC2(c3cc(Br)c(O)c(Br)c3Oc3c2cc(Br)c(O)c3Br)c2c(Cl)c(Cl)c(Cl)c(Cl)c21`, the Potency in assay [1] was 40 µM (active) and 24.2 µM (active); in [2], 13.7 µM (active) and 37.1 µM (active); in assay [3], 19.4 µM (active) and 33.1 µM (active); in assay [6], 4.86 µM (active) and 29.5 µM (active); in assay [7], 10.9 µM (active); in assay [10], 19.5 µM (active) and 29.7 µM (active). Also, the Potency in assay [11] was 7.14 µM (active). The Potency entry in assay [4], in assay [5], in assay [8], in assay [9], in assay [17] and in assay [12] was “inactive” throughout. Further, the Potency result in assay [14], in [15] and in assay [18] was “inactive” in each case. Moreover, the activity change, positive = activation in assay [13] (at 42.5 µM (top of the series)) was -3.67% (inactive); in assay [13] (at 92.4 µM (top of the series)) it was -28% (inactive).

Consider `O=C1c2cccc(O)c2C(=O)c2c(O)cccc21`, for which the Potency result in assay [1], in assay [2], in assay [3], in [4], in assay [5] and in assay [6] was “inactive” each time. Further, the Potency result in [8], in [9], in [10], in assay [17], in assay [14] and in assay [16] was “inactive” throughout. Further, in assay [20], the Potency result is “inactive”. In addition, the Potency in [7] is 39 µM (active) and inactive. In addition, the compound was called inactive in [19]. Besides, the activity change, positive = activation in assay [13] (at 42.5 µM (top of the series)) was -19.1% (inactive); in assay [13] (at 92.4 µM (top of the series)), -20.9% (inactive).

With `CC(C)OC=O`, the Potency result in assay [1], in [2], in assay [3], in assay [4], in assay [5] and in assay [6] was “inactive” in each case. Moreover, the Potency result in assay [7], in assay [8], in assay [9], in assay [17], in assay [11] and in assay [12] was “inactive” each time. For the same compound, the Potency result in [14], in [15], in assay [18] and in assay [20] was “inactive” in each case. For the same compound, in assay [10], the Potency is 58.4 µM (active) and inactive. Besides, the call in assay [19] was inactive. Besides, the activity change, positive = activation in assay [13] (at 92.4 µM (top of the series)) was -9.53% (inactive) and -2.76% (inactive).

`Nc1ncnc2nc[nH]c12`: the Potency result in assay [1], in assay [2], in assay [3], in assay [4], in [5] and in [6] was “inactive” throughout. Also, the Potency entry in assay [7], in [9], in assay [10], in [12], in assay [14] and in assay [15] was “inactive” in each case. Also, the Potency result in assay [20] was “inactive”. In assay [8], the Potency is 54.5 µM (active). The activity change, positive = activation in assay [13] (at 92.4 µM (top of the series)) is 111% (active).

As to `CC(=O)C1(C)CC2=C(CCCC2(C)C)CC1C` (centres undefined), the Potency result in [1], in [2], in assay [3], in assay [4], in assay [5] and in assay [6] was “inactive” throughout. The Potency result in assay [7], in [8], in [9], in assay [10], in [17] and in [11] was “inactive” each time. Besides, the Potency result in assay [12], in assay [14], in assay [15], in [16] and in assay [18] was “inactive” each time. Further, the outcome in assay [19] was inactive. The activity change, positive = activation in assay [13] (at 92.4 µM (top of the series)) was 8.11% (inactive) and 5.11% (inactive).

The values are drawn from PubChem BioAssay (Tox21).
